HP1b binding inh – HTS for Inhibitors of HP1-beta Chromodomain Interactions with Methylated Histone Tails; AlphaScreen HP1-beta / biotin-H3K9me3 peptide binding; Potency, µM (series often up to 114 µM), without a hit: at the top dose activity change, negative = inhibition, most hits filed as inhibitors; 390,000 compounds, 0.56% hits; AID 540317, 2011; further: nearly all actives have a fitted effect of over 70% in size
Target sequence (P83916 whole entry, looked up): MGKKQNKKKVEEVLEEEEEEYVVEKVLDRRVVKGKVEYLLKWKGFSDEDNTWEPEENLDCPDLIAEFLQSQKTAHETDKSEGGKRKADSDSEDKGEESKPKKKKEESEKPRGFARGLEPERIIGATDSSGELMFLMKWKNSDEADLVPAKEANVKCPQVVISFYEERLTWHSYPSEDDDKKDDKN
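AlphaScreen: HP1-beta (50 nM) preformed 30 min with biotin-H3(1-18)K9me3 peptide (50 nM) in PBS pH 7.4, 0.01% Tween-20. Compound added for 30 min at RT, then streptavidin donor/nickel chelate acceptor beads (10 ug/mL) for 30 min.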
G9a block – qHTS Assay for Inhibitors of Histone Lysine Methyltransferase G9a. Histone-lysine N-methyltransferase EHMT2 (Homo sapiens), Q96KQ7. G9a H3K9 monomethylation, AlphaScreen, 2 h. Potency, µM (doses to about 102 µM), without a hit: at the top dose activity, negative = inhibition, actives largely listed as inhibitors. 350,000 compounds, 8.8% hits. AID 504332, 2011; further: on the % scale 0 is the no-effect control and ±100 the full control effect; nearly all actives have a fitted effect of over 75% in size
Target sequence (Q96KQ7 913-1193 limits assumed): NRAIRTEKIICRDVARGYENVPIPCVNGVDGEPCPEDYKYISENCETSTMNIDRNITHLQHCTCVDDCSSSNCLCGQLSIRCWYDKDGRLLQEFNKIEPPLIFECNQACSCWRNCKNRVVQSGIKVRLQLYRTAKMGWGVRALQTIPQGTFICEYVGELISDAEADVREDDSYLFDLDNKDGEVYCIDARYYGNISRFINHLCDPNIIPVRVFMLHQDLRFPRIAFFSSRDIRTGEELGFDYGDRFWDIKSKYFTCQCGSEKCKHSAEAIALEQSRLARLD
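Enzyme 20 nM + cpd, 15 min RT; add b-H3K9 pep 500 nM / SAM 20 uM; 2 h RT; anti-H3K9me1 Ab 0.5 ug/mL + SA donor / anti-rabbit acceptor beads 20 ug/mL each, 10 min; AlphaScreen read.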
GLS inhibitor – qHTS for Inhibitors of Glutaminase (GLS) | Glutaminase kidney isoform, mitochondrial (Homo sapiens), O94925 | GLS enzymatic activity, qHTS titration | Potency, µM (highest dose often 45.5 µM), inactives show at the highest dose activity change, negative = inhibition, most hits filed as inhibitors | 410,000 compounds, 0.21% hits | AID 624170, 2012; further: on the % scale 0 is the no-effect control and ±100 the full control effect
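Read-out is an Amplex red fluorescence increase coupled through glutamate oxidase and HRP, measured before and after 30 min room-temperature incubation. hKGA is in 45 mM KH2PO4 (pH 8.2) with 0.02% Tween-20; glutamine added as 1mM solution.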
BAZ2B block – qHTS Assay for Inhibitors of BAZ2B. Bromodomain adjacent to zinc finger domain protein 2B (Homo sapiens), Q9UIF8. AlphaScreen BAZ2B-H3K14Ac peptide displacement. Potency, µM (highest dose often 114 µM), without a hit: at the highest dose activity change, negative = inhibition, actives largely listed as inhibitors. 360,000 compounds, 4.4% hits. AID 504333, 2011; further: on the % scale 0 is the no-effect control and ±100 the full control effect; nearly all actives have a fitted effect of over 60% in size
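AlphaScreen luminescence quantifies BAZ2B engagement of H3K14Ac peptide; the protein and biotinylated peptide are both at 50 nM final, buffer PBS pH 7.4 with 0.01% Tween-20, all steps at room temperature.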
JMJD2A Tudor inh – qHTS Assay for Inhibitors of JMJD2A-Tudor Domain; Lysine-specific demethylase 4A (Homo sapiens), O75164; AlphaScreen JMJD2A-Tudor / H3K4me3 peptide binding; Potency, µM (series often up to 114 µM), inactives show top-dose activity change, negative = inhibition, most hits filed as inhibitors; 390,000 compounds, 4.4% hits; AID 504339, 2011; further: on the % scale 0 is the no-effect control and ±100 the full control effect; nearly all actives have a fitted effect of over 50% in size
* = called active by the depositor; ? = inconclusive; . = no result shown; [ ] = another dose, or the depositor's remark. Most compounds without a hit are left out; they make up all but 10% or so of the library. The call rests on the fitted dose curve; in most records, active means well fitted curve in the direction sought with a large enough effect; inconclusive means small, poorly fitted or top-dose-only effect, or another doubt; inactive means no such curve, though single readings can be large; an effect the other way counts as inactive or inconclusive. Potency means the concentration at half of the fitted maximal effect.

SMILES	HP1b binding inh	G9a block	GLS inhibitor	BAZ2B block	JMJD2A Tudor inh
COc1ccc(CN2CCC(CO)(CCOc3ccccc3)CC2)c(OC)c1C	15%	.	6%	-7%	-22%
CCCN(CCC)c1nc(-c2ccccc2F)nc2ccccc12	244%	142%[59 µM]	-6%	390%	45%
COc1cccc(N2CCN(S(=O)(=O)c3cccc4nsnc34)CC2)c1	17%	56µM*	3%	-37%	-26%
CC(=O)Nc1c(O)nc(SCC(=O)N2CCN(c3ccc(F)cc3)CC2)[nH]c1=O	32%	-4%[59 µM]	33%	?	-18%
Cc1cccnc1C(NC(=O)C1CCN(CCCc2ccccc2)CC1)c1ccc(F)cc1 (stereo not given)	.	.	-2%	.	.
Cc1ccc2nc(NC(=O)CN(C)S(=O)(=O)c3ccc(Br)s3)sc2c1	19%	-5%[12.7 µM]	6%	-23%	-23%
CC(=O)N1CCc2c(sc3nc(SCC(C)C)n(-c4ccc(C)c(Cl)c4)c(=O)c23)C1	-20%	?	0%	-30%	?
C=CCn1cc(/C=N/Nc2nc3ccccc3[nH]2)c2ccccc21	?	50µM*	?	40µM*	40µM*
CC(=O)C1=C(O)C(=O)N(Cc2ccco2)C1c1cccc(F)c1 (stereo not given)	18%	-47%	-17%	2%	-15%
O=S(=O)(c1ccccc1)N1CCN=C1SCc1c(F)cccc1Cl	88%	74%	-18%	10%	37%
Clc1ccccc1N1CCN(c2ncnc3c2c(-c2ccccc2)cn3-c2ccccc2)CC1	13%	-21%[59 µM]	1%	-29%	-29%
O=C(NCCc1ccc(Cl)cc1)c1cc(-c2ccccn2)nc2ccccc12	-1%	18%[59 µM]	4%	-21%	22µM*
Cc1ccccc1OCC(O)CN1CCN(C)CC1 (stereo not given)	20%	50µM*	-2%	?	-27%
CC(C)(C)OC(=O)N1CCC[C@H]1c1nnc(SCc2ccccc2F)o1	53%	50µM*	10%	4%	3%
S=c1[nH]c(-c2ccccc2)cn1/N=C/c1cccs1	23%	.	5%	-4%	3.2µM*
c1ccc(-c2nc(NCc3ccco3)c3oc4ccccc4c3n2)cc1	9%	?	2%	?	89µM*
C#CCOCCOCCOCCNc1nc(N2CCN(C(=O)C([C@@H](C)O)n3cc([C@@H](N)CCCCN)nn3)CC2)nc(N2CCN(C(=O)C([C@@H](C)O)n3cc([C@@H](N)CCCCN)nn3)CC2)n1 (stereo not given in full)	27%	.	4%	.	50µM*
CCOC(=O)CN1NC2(CCCCCC2)NC1=S	60%	.	13%	-11%	50µM*
CCCCn1c(NCc2ccc(N(C)C)cc2)nc2ccccc21	?	?	25%	40µM*	40µM*
Cc1cccc(CN(C)C[C@@H]2OCc3cnnn3CCCC(=O)N([C@@H](C)CO)C[C@H]2C)c1	.	.	-6%	.	.
CCCC(=O)Nc1nc(C)c(-c2csc(Nc3ccccc3OC)n2)s1	-11%	?	11%	?	?
CC(C)(CO)NC(=S)NCc1ccco1	8%	40µM*	11%	-7%	-13%
Cc1ccc(C(=O)CC(SCC(=O)O)c2ccc([N+](=O)[O-])cc2)cc1 (stereo not given)	50µM*	25µM*	-2%	?	?
Cc1cc(C)c(NC(=O)Cn2nnc3sc4c(c3c2=O)CCC(C(C)(C)C)C4)c(C)c1 (stereo not given)	16%	-7%[59 µM]	16%	-9%	-15%
CCOc1cc(C(=S)N2CCCC2)ccc1OC	22%	-11%	-6%	3%	3%

Screens as filed in PubChem.
